The full data set covers some 7,900 targets. This sample favours those with a hit. About 0.6% of all pairs of compound and target were hits. A number with no mark means an inactive call.
What was measured:
Test in all cases: log2 fold change, soluble protein after heating vs DMSO (PISA); higher = thermal stabilisation; K562 cells, 10 uM, 30 min; active = over 0.2 and 3.5 SD of the protein, either way, in both replicates (recomputed)
erlotinib = compound: C#Cc1cccc(Nc2ncnc3cc(OCCOC)c(OCCOC)cc23)c1 [erlotinib]
In short: (§1)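 Quantification of soluble protein used TMTpro 16plex LC-MS/MS, with channel sums equalised. Samples were the supernatant after 21,000xg for 90 min of pooled aliquots from K562 cells (2×10^6 cells/mL) treated with 10 μM compound for 30 min, heated for 3 min over 48°C-58°C, and extracted in PBS with 0.5% NP-40 at 4°C. Values, from duplicates, describe thermal stability against control samples on a log2 fold-change scale.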

[1] = compound: C/C(=N\NC(=O)C1=CC(=CC=C1)S(=O)(=O)N2CCOCC2)/C3=C(C=CC(=C3)Cl)O
In short: as §1

[2] = compound: C1=CC(=C(C=C1Cl)C2=NC3=NC=CN=C3C(=N2)NC4=CC=NC=C4)F
In short: as §1

[3] = compound: C1=CC(=CC=C1C2=NC3=C(N2)C=C(C=C3)C(=O)N)OC4=CC=C(C=C4)Cl
In short: as §1

[4] = compound: C1=CC2=C(C=CC(=C2)/C=C\3/C(=O)NC(=NCC4=CC=CS4)S3)N=C1
In short: as §1

[5] = compound: C1=CC2=NC=CN=C2C=C1/C=C/3\C(=O)NC(=O)S3
In short: as §1

[6] = compound: C1=CC=C(C=C1)C2=NC(=C(N2)C3=CC=NC=C3)C4=CC(=C(C=C4)Cl)O
In short: as §1

[7] = compound: C1=CC=C2C(=C1)C3=NNC4=CC=CC(=C43)C2=O
In short: as §1

[8] = compound: C1CCN(C1)C(=O)NC2=CC=CC(=C2)NC3=NC=C(C(=N3)NCCC4=CN=CN4)Br
In short: as §1

[9] = compound: C1CN(CCC1(CC2=CC=C(C=C2)Cl)N)C3=NC=NC4=C3C=CN4
In short: as §1

IRAK-1-4 Inhibitor I = compound: C1COCCN1CCN2C3=CC=CC=C3N=C2NC(=O)C4=CC(=CC=C4)[N+](=O)[O-] [IRAK-1-4 Inhibitor I]
In short: as §1

ibrutinib = compound: C=CC(=O)N1CCC[C@@H](n2nc(-c3ccc(Oc4ccccc4)cc3)c3c(N)ncnc32)C1 [ibrutinib]
In short: as §1

[10] = compound: CC(=O)c1cnc2ccc(-c3cc(Cl)c(O)c(Cl)c3)nc2c1N[C@H]1CC[C@H](CN(C)C)CC1
In short: as §1

ralimetinib = compound: CC(C)(C)Cn1c(N)nc2ccc(-c3[nH]c(C(C)(C)C)nc3-c3ccc(F)cc3)nc21 [ralimetinib]
In short: as §1

[11] = compound: CC(C)(O)CC(=O)NCCn1ccc2ncnc(Nc3ccc(Oc4cccc(C(F)(F)F)c4)c(Cl)c3)c21
In short: as §1

[12] = compound: CC(C)C1=C2N=C(C=C(N2N=C1)NCC3=CC=CC=C3)NCCCCCCN
In short: as §1

[13] = compound: CC(C)C[C@@H](C=O)NC(=O)[C@H](CC(C)C)NC(=O)[C@H](CC(C)C)NC(=O)OCc1ccccc1
In short: as §1

pinometostat = compound: CC(C)N(C[C@H]1O[C@@H](n2cnc3c(N)ncnc32)[C@H](O)[C@@H]1O)[C@H]1C[C@@H](CCc2nc3cc(C(C)(C)C)ccc3[nH]2)C1 [pinometostat]
In short: as §1

[14] = compound: CC1=C(C(CC(=O)N1)C2=CC=C(C=C2)C(F)(F)F)C(=O)NC3=C(C=C4C(=C3)C=NN4)F
In short: as §1

[15] = compound: CC1=C(C2=C(C=C1)C(=O)C3=CC=CC=C3N2CCCN)C
In short: as §1

Chain of UniProt P30711 (P30711 whole entry, looked up): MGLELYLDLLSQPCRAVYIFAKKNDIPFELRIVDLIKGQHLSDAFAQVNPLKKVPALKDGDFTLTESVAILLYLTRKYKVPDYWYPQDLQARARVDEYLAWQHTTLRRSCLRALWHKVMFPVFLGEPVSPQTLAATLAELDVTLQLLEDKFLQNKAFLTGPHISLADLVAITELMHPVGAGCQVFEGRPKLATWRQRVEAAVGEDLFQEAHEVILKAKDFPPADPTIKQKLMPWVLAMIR
Chain of UniProt Q9BTY2 (Q9BTY2 whole entry, looked up): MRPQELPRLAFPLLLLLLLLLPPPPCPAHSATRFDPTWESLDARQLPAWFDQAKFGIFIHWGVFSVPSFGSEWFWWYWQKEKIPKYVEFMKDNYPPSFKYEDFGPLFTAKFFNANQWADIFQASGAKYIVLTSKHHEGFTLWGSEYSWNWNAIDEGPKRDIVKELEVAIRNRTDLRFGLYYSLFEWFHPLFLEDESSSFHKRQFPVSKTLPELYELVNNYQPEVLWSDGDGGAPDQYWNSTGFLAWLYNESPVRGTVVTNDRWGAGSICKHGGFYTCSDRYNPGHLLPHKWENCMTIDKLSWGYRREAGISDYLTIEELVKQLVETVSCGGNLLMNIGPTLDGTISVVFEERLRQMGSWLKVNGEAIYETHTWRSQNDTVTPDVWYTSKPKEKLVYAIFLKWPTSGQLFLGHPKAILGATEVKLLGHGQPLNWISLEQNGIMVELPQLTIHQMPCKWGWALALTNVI
Chain of UniProt P04066 (P04066 whole entry, looked up): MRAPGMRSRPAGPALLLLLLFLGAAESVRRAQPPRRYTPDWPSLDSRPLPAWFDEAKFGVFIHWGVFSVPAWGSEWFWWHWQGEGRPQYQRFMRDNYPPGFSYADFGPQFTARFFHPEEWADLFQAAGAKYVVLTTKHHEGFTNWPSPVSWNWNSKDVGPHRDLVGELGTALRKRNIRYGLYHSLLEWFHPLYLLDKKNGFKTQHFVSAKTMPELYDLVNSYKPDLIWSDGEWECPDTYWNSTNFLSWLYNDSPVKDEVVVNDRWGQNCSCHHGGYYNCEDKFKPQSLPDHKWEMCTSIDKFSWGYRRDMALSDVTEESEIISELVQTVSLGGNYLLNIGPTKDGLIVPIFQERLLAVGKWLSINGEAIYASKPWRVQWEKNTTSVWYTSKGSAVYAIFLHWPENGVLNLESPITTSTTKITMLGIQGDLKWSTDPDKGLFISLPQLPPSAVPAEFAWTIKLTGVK
Chain of UniProt P36915 (P36915 whole entry, looked up): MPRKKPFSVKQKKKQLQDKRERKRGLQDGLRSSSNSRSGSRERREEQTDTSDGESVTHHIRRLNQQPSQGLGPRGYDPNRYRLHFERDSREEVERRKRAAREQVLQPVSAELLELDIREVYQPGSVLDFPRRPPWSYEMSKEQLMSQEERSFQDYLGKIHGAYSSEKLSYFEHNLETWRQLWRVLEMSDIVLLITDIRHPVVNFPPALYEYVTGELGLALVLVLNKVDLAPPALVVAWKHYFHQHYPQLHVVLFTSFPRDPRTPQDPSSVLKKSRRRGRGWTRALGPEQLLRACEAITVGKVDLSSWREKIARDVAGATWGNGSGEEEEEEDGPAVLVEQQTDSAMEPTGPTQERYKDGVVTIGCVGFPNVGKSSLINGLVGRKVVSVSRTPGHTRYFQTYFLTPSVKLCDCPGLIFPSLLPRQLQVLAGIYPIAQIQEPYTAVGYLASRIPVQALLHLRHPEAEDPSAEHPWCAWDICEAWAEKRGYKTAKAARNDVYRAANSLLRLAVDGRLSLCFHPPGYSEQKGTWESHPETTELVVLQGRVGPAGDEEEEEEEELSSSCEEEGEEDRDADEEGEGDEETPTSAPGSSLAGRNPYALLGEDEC
Chain of UniProt Q8N9F7 (Q8N9F7 whole entry, looked up): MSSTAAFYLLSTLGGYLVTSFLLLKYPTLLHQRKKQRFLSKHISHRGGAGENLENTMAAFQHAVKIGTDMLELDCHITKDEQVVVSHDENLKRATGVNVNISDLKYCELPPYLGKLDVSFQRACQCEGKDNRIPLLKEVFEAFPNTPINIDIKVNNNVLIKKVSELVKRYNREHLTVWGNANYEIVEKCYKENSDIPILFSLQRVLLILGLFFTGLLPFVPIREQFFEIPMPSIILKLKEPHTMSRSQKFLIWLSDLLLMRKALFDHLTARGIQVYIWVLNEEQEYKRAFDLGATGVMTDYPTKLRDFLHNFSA
Chain of UniProt P01112 (P01112 whole entry, looked up): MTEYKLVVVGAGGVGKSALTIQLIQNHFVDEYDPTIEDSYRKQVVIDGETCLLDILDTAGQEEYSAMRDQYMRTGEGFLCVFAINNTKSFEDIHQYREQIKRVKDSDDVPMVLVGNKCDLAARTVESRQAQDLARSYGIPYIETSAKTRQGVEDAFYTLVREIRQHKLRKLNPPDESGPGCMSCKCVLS
Chain of UniProt Q658Y4 (Q658Y4 whole entry, looked up): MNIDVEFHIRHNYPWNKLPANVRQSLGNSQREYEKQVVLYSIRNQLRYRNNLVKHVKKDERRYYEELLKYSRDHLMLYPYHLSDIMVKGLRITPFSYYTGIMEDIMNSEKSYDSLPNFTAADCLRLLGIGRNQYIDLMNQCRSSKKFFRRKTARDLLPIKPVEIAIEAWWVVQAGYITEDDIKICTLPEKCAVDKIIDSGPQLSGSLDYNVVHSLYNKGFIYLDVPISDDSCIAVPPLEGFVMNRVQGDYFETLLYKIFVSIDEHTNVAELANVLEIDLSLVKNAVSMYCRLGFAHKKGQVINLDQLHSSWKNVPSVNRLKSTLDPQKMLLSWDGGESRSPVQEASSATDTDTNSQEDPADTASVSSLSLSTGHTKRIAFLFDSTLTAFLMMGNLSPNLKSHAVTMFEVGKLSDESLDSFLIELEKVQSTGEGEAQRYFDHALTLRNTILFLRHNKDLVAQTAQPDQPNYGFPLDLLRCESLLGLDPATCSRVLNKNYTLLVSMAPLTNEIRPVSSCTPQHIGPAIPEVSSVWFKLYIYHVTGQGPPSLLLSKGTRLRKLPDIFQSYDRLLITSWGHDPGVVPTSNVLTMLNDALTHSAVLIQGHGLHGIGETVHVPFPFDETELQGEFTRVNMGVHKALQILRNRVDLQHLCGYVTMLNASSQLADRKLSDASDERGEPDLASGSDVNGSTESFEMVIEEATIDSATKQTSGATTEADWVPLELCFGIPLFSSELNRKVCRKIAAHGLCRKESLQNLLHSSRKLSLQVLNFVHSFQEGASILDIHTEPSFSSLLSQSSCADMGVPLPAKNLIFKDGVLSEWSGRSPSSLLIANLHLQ
Chain of UniProt Q96I24 (Q96I24 whole entry, looked up): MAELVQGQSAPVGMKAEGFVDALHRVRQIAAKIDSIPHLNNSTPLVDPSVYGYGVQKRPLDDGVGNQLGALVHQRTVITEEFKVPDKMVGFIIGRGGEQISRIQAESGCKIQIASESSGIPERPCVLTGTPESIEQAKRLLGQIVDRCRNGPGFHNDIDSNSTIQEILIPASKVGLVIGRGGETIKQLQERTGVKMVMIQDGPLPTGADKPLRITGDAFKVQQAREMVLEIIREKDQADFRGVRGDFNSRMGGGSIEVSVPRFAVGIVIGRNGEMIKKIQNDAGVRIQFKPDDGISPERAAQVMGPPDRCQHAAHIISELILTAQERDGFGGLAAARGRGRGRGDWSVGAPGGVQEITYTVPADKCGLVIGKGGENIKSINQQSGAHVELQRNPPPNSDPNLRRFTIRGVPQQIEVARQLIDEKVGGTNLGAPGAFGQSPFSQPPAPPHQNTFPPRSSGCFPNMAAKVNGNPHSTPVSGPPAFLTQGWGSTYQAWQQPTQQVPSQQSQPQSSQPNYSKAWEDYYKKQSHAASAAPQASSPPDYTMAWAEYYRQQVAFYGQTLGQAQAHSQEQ
Chain of UniProt Q03013 (Q03013 whole entry, looked up): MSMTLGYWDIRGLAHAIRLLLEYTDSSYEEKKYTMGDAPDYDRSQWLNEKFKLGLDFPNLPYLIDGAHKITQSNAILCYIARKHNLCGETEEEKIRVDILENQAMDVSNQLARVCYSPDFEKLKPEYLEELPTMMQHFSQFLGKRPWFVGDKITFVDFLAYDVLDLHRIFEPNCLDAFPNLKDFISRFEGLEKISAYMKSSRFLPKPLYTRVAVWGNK
Chain of UniProt Q9UJY4 (Q9UJY4 whole entry, looked up): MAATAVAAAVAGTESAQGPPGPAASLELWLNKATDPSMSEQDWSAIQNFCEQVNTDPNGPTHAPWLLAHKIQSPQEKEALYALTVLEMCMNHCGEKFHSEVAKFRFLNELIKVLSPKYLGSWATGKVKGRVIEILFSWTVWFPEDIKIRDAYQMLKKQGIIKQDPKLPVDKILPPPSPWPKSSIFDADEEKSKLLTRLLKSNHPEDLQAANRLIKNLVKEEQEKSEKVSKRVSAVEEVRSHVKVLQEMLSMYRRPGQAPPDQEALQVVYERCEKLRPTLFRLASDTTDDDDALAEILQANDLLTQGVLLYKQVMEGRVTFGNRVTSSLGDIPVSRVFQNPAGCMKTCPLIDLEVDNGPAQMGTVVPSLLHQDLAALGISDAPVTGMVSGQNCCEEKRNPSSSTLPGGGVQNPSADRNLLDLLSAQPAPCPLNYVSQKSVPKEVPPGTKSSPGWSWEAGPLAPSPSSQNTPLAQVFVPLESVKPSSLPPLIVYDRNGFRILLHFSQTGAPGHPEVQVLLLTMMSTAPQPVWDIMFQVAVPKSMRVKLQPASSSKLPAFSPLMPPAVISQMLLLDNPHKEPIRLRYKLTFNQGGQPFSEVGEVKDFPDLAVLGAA
Chain of UniProt O15347 (O15347 whole entry, looked up): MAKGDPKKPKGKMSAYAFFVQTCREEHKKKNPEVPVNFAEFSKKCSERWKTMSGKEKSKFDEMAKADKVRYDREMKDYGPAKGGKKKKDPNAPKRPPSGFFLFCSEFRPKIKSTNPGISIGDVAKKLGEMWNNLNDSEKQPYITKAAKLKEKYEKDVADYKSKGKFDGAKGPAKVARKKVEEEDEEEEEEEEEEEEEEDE
Chain of UniProt Q9Y3D6 (Q9Y3D6 whole entry, looked up): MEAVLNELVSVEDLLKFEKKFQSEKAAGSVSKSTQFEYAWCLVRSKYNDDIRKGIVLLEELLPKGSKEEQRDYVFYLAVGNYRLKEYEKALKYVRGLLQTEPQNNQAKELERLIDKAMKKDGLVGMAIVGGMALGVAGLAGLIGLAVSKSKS

| Target | log2 fold change (erlotinib) | log2 fold change [1] | log2 fold change [2] | log2 fold change [3] | log2 fold change [4] | log2 fold change [5] | log2 fold change [6] | log2 fold change [7] | log2 fold change [8] | log2 fold change [9] | log2 fold change (IRAK-1-4 Inhibitor I) | log2 fold change (ibrutinib) | log2 fold change [10] | log2 fold change (ralimetinib) | log2 fold change [11] | log2 fold change [12] | log2 fold change [13] | log2 fold change (pinometostat) | log2 fold change [14] | log2 fold change [15] |
| --- | --- | --- | --- | --- | --- | --- | --- | --- | --- | --- | --- | --- | --- | --- | --- | --- | --- | --- | --- | --- |
| GSTM4 (UniProt Q03013) | 0.084 | -0.029 | 0.217 | -0.002 | -0.038 | 0.268 | -0.031 | -0.128 | 0.018 | 0.062 | 0.091 | -0.028 | -0.083 | -0.035 | -0.103 | 0.029 | -0.008 | -0.05 | -0.036 | 0.115 |
| GOPC (UniProt Q9HD26) | 0.016 | 0.051 | -0.284 | -0.178 | -0.027 | -0.147 | -0.008 | 0.265 | -0.036 | 0.06 | -0.119 | -0.104 | 0.03 | 0.259 | -0.04 | 0.046 | 0.083 | 0.174 | -0.118 | 0.085 |
| GSTT1 (UniProt P30711) | 0.037 | -0.007 | 0.275 | 0.033 | 0.114 | 0.037 | -0.044 | -0.031 | 0.003 | -0.028 | -0.054 | 0.007 | 0.009 | -0.079 | -0.079 | 0.076 | -0.005 | -0.124 | 0.139 | 0.157 |
| HK2 (UniProt P52789) | -0.068 | 0.037 | 0.051 | 0 | 0.028 | -0.015 | 0.005 | -0.017 | 0.009 | 0.023 | -0.007 | -0.01 | -0.096 | -0.037 | -0.046 | 0.096 | -0.022 | -0.001 | 0.063 | 0.034 |
| HNRNPH2 (UniProt P55795) | 0.019 | 0.17 | 0.037 | -0.028 | 0.112 | -0.031 | -0.047 | -0.016 | -0.068 | 0.024 | -0.081 | -0.024 | -0.134 | 0.137 | -0.067 | -0.345 (active) | 0.124 | 0 | 0.193 | -0.104 |
| GDPD1 (UniProt Q8N9F7) | 0.077 | 0.024 | -0.061 | -0.018 | -0.015 | 0.01 | 0.048 | -0.018 | -0.037 | 0.024 | 0.02 | -0.03 | 0.044 | 0.066 | -0.03 | 0.04 | 0.03 | -0.027 | -0.005 | -0.015 |
| FAM91A1 (UniProt Q658Y4) | 0.005 | 0.019 | 0.168 | 0.082 | 0.019 | -0.017 | -0.033 | 0.069 | -0.057 | -0.152 | 0.092 | -0.025 | -0.025 | 0.076 | -0.198 | -0.041 | 0 | 0.134 | 0.018 | 0.083 |
| GNL1 (UniProt P36915) | 0.044 | 0.046 | 0.048 | -0.028 | 0.037 | -0.004 | 0.074 | 0 | 0.035 | -0.055 | 0.07 | 0.037 | 0.046 | 0.011 | -0.063 | -0.03 | -0.014 | -0.006 | -0.037 | -0.086 |
| GHDC (UniProt Q8N2G8) | 0.062 | 0.046 | -0.002 | 0.013 | 0.011 | 0.003 | -0.021 | -0.008 | -0.009 | 0.06 | 0.014 | 0.015 | -0.036 | 0.007 | 0.037 | -0.277 (active) | 0.018 | -0.015 | 0.025 | -0.011 |
| FUCA1 (UniProt P04066) | 0.01 | 0.024 | 0.049 | -0.007 | 0.031 | -0.004 | -0.004 | 0.044 | 0.012 | 0.018 | -0.003 | 0.018 | -0.049 | -0.067 | 0.056 | -0.054 | 0.003 | -0.03 | -0.008 | -0.199 |
| HRAS (UniProt P01112) | 0.029 | 0.034 | 0.069 | 0.146 | -0.356 | -0.244 | 0.138 | -0.168 | -0.08 | 0.048 | 0.093 | 0.143 | 0.065 | 0 | -0.004 | 0.047 | 0.13 | -0.059 | -0.013 | -0.121 |
| HMGB3 (UniProt O15347) | -0.037 | -0.002 | 0.047 | 0.011 | -0.267 (active) | -0.042 | 0.095 | -0.006 | -0.025 | 0.023 | 0.071 | 0.038 | 0.083 | 0.163 | -0.007 | 0.068 | 0.001 | -0.019 | -0.003 | 0.016 |
| FIS1 (UniProt Q9Y3D6) | 0.013 | 0.066 | 0.015 | 0.01 | -0.034 | 0.024 | -0.025 | 0.02 | -0.06 | 0.09 | 0.029 | 0.003 | 0.067 | -0.036 | 0.029 | -0.023 | -0.025 | -0.074 | 0.004 | -0.031 |
| FUCA2 (UniProt Q9BTY2) | -0.001 | -0.03 | -0.026 | 0.013 | 0.015 | 0.038 | 0.033 | 0.029 | 0.056 | 0.017 | -0.078 | 0.043 | -0.056 | 0.019 | 0.026 | -0.09 | -0.004 | 0.036 | -0.036 | -0.12 |
| GGA2 (UniProt Q9UJY4) | 0.036 | -0.041 | -0.151 | 0.003 | 0.063 | 0.033 | -0.053 | -0.013 | 0.025 | -0.016 | 0.007 | -0.05 | -0.006 | -0.153 | -0.048 | -0.169 | 0.068 | -0.038 | -0.04 | 0.032 |
| FUBP3 (UniProt Q96I24) | -0.059 | 0.007 | 0.084 | 0.019 | -0.014 | 0.069 | -0.017 | 0.002 | 0.009 | 0.036 | -0.002 | -0.002 | -0.054 | 0.023 | -0.083 | 0.15 | 0.036 | -0.017 | -0.022 | 0.387 (active) |
